# Results as given in the OligoGym collection.
# Biological target: SECISBP2L
# Test: pooled miR-30 sensor sort-seq; sequence = guide strand
# Settings: shRNA
# Further: reference of the scale not given here.
row,Sequence,sensor-assay potency score (higher = more potent)
1,TAGCTGAGGTAGTACTGCCTGT,-0.712
2,TTGTTGAATATTCTCATCCTTA,-0.343
3,TACGCTAACAGGAACCAGCTTG,-0.34
4,TTGAAACCCATCTTCATCCTGT,0.983
5,TATAACACACTTGATCTTGTTT,0.0597
6,TAGTGTGAAAAGAAGCTGCAGT,0.417
7,TATAACATTATAGAGAGCCTCA,-0.0315
8,TTCCTGGGAAACAATCTCCTGT,-0.00713
9,TTGATCGACTATCAGGACCTGC,-0.0412
10,TTTCTGAATACTCTTGAGCTGT,-0.537
11,TTGCTGTGAAGCATCTACCAGA,-0.408
12,TAGTCCAGTATCTTCCTGGGAA,-0.242

# Biological target: SECISBP2
# Test: as above
# Settings: shRNA
row,Sequence,sensor-assay potency score (higher = more potent)
1,TTTGTTGTAGGAAGGATCCGAA,-0.00971
2,TAACACAAGCATCCACTTCTTT,-0.191
3,TTTGACTGTATCTTCTCACAGT,0.358
4,TTGACATCTGCTGATAACTTGA,-0.133
5,TTCACTGTCAAACTTTTGCTGA,-0.0289
6,TTTCAAACTATTCTCAGCGTAA,-0.344
7,TTGAGAGCAAACACAAAGGGAA,-0.174
8,TAACATTTTTAGGATCTGCTGA,0.162
9,TTCGCTTATGGTAACCATCTGA,0.0735
10,TTGCAGTTCAGGAAAGTCCAGT,-0.458
11,TTTTCTTCTTAAACAGAGCTTT,-0.323
12,TTTGATAACACTGCAGCTGGTT,0.27

# Biological target: SELL
# Test: as above
# Settings: shRNA
row,Sequence,sensor-assay potency score (higher = more potent)
1,TTCAGTAAGAGATTTGTTGGTT,0.629
2,TTGTATGGCAACTAAATCTGTG,-0.502
3,TAATTGTCTCGGCAGAATCTTC,-1.3
4,TAGGATTTGACCAGATTCCAGA,-0.318
5,TAAATCTGTGTAATTGTCTCGG,0.157
6,TTGATATAGATCTCCACGCAGT,-0.218
7,TTTGACATATTGGACTAGGATT,-1.37
8,TTCTCTTGGATTTCTTGCCTTT,0.216
9,TCACTTGACAGGTTGGTTCTGG,0.848
10,TTGTCTCGGCAGAATCTTCTAG,-0.184
11,TTATTGATGATTTCTACACATT,-1.76
12,TTAATCATTGAGAAACTTTTGT,-0.0417

# Biological target: SELO
# Test: as above
# Settings: shRNA
row,Sequence,sensor-assay potency score (higher = more potent)
1,TGTTTGTGAAGTCGGCACCGGT,-1.02
2,TTGCCGCTGAAGAACAGCGCGG,-1.34
3,TTTGGGATTACCATCATAGAAC,-1.22
4,TTCGCTGCATAGAAACTCCCGG,0.0168
